Screening data from PubChem.
Only some compounds are listed: those with a hit (about 18% of all), similar ones and a draw of the others.
LDHA block = blocks human lactate dehydrogenase A; purified LDHA, NADH/diaphorase-resazurin fluorescence; stronger effect = lower value; P00338; hit rate 0.15% among 480,000; AID 1347041; activity change, % (values are at about 110 or 230 µM); in the data active = activity change below about -30%; inconclusive = mostly about -25% to -30%;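 also: plate controls were DMSO wells for no effect and wells without enzyme for full effect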
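LDH5 2 nM; NADH 0.06 mM, pyruvate 0.2 mM; 200 mM Tris pH 7.4, EDTA, Tween-20; 5 min RT. Detection: diaphorase 0.133 mg/mL + resazurin 37 µM, fluorescence ex540/em590 at 0 and 20 min; normalized to enzyme-free and DMSO wells.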
RORgamma inh = blocks mouse ROR gamma transcriptional activity | P51450 | Drosophila S2 Gal4-RORgamma UAS-luciferase reporter, 20 h | hit rate 5.4% among 310,000 | Potency, µM (titrated, usually from 53.6 µM), inactives show at the top dose activity change, negative = inhibition, usual class: inhibitors; also: potency is read from the fitted curve at half-maximal effect; nearly all actives have a fitted effect of over 60% in size
Target sequence (P51450 whole entry, looked up, the tested form may be a part): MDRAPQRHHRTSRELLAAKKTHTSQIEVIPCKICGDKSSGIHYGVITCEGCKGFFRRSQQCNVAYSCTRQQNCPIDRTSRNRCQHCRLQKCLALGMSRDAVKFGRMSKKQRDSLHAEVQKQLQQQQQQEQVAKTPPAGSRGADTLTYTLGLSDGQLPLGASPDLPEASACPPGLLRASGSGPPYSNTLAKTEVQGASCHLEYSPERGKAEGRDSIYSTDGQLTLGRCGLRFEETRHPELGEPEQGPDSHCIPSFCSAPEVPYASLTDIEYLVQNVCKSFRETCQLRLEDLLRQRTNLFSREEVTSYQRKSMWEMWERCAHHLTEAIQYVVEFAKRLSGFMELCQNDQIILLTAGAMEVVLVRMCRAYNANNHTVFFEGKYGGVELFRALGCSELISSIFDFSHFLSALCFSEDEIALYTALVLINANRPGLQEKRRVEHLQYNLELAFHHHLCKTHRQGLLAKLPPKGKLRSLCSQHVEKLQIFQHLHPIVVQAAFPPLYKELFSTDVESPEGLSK
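Read-out: Photinus luciferase luminescence; inhibitors lower reporter signal. Insect Schneider cells with Gal4-ROR gamma fusion under metallothionein promoter, UAS reporter; 700 uM final copper sulfate induction, 20 hr, ambient temperature.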
Gal4-VP16 FLuc = inhibits Gal4-VP16 luciferase reporter, ROR gamma counter-screen. hit rate 3.5% among 310,000. Potency, µM (titrated, usually from 53.6 µM), for the others: at the highest dose activity, negative = inhibition, usual class: inhibitors. AID 2546. Drosophila S2 Gal4-VP16 UAS-luciferase, luminescence, 20 h;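 also: Gal4-VP16 expression switched on by copper sulfate through the metallothionein promoter; potency is read from the fitted curve at half-maximal effect; nearly all actives have a fitted effect of over 50% in size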
DT40 TDP1 no CPT = qHTS for Inhibitors of human tyrosyl-DNA phosphodiesterase 1 (TDP1): qHTS in cells in absence of CPT. DT40 Tdp1-/- hTDP1 cells, no CPT, ATP luminescence, 48 h. Potency, µM (top dose mostly 46.2 µM), for the others: at the top dose activity change, negative = growth inhibition, most hits filed as inhibitors. hit rate 15% among 420,000; also: potency is read from the fitted curve at half-maximal effect; nearly all actives have a fitted effect of over 55% in size
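Camptothecin absent (DMSO only). Human TDP1-complemented DT40 knockout cells, 400 cells/well, 37 °C for minimum 48 hr; ATP measured via CellTiter-Glo, 30 min dark incubation, luminescence.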
DT40 TDP1 CPT = growth inhibition of DT40 Tdp1-/-;hTDP1 cells with camptothecin (screen for TDP1 inhibitors); chicken DT40 Tdp1-/-;hTDP1 cells + 20 nM CPT, ATP luminescence, 48 h; Potency, µM (titrated, usually from 46.2 µM), for inactives: at the highest dose activity change, negative = growth inhibition, most hits filed as inhibitors; AID 686979; hit rate 12% among 420,000; also: potency is read from the fitted curve at half-maximal effect; nearly all actives have a fitted effect of over 55% in size
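Chicken DT40 Tdp1-/- cells stably complemented with human TDP1 were seeded at 400 cells/well in medium containing 20 nM camptothecin, exposed to pin-transferred compounds, and grown at 37 °C for at least 48 hr. Viability was read as ATP luminescence.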
IL-1B inflam inh = inflammasome signaling inhibition, IL-1 beta readout | THP-1 LPS/ATP IL-1B secretion, AlphaLISA, 16 h; stronger effect = lower value | activity change, % at 57.5 µM | hit rate 4.7% among 360,000 | AID 743279; in the data active = activity change below about -50%; inconclusive = mostly about -30% to -49%
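Secreted IL-1B measured by AlphaLISA bead assay after 16 h compound exposure of THP-1 cells; compounds (final up to 57.5 uM) added 1 h before LPS (250 ng/mL) and ATP (1.25 mM) stimulation; lower signal means less secretion.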
Numbers without * were called inactive; ? = inconclusive; nt = no result shown. Unless noted, calls follow the shape of the dose curve; as a rule, active = well fitted curve in the direction sought with a large enough effect; inconclusive = small, poorly fitted or top-dose-only effect, or another doubt; inactive = no such curve, though single readings can be large; an effect the other way counts as inactive or inconclusive. Unless noted, % is scaled to controls: 0 for no effect and ±100 for the full control effect.

SMILES | LDHA block | RORgamma inh | Gal4-VP16 FLuc | DT40 TDP1 no CPT | DT40 TDP1 CPT | IL-1B inflam inh
CC1(C)CC(=O)C(C2(O)C(=O)N(Cc3ccccc3)c3ccccc32)CO1 (stereo unspecified) | 11.2 | 1.3% | -7.4% | 5.17µM* | 4.61µM* | -1.5
CC(C)CN(C(=O)COc1ccc(C(C)(C)C)cc1)C1CCS(=O)(=O)C1 (stereo unspecified) | 0.2 | nt | nt | 23.1µM* | -29.4% | 11.8
CN(C)/C=N/c1nc(-c2ccc3ccccc3c2)cs1 | -1.2 | -14.6% | -5.0% | -0.5% | -25.1% | -60.6*
Cc1nnc(C)n1/N=C/c1c(O)ccc2ccccc12 | 12.8 | -14.8% | 4.9% | -19.5% | 21.4% | 19.4
CCOC(=O)c1cnc(-n2nc(C)cc2C)nc1N1CC(C)OC(C)C1 (stereo unspecified) | 0.0 | nt | nt | 20.6µM* | ? | -10.0
COc1ccc(Cc2nc3c4c(ncn3n2)Oc2cc(O)ccc2C4c2ccc(OC)cc2)cc1 (stereo unspecified) | -4.7 | nt | nt | nt | nt | nt
CCOC(=O)c1cc(-c2ccccn2)nc2c1c(=O)[nH]c(=O)n2C | 17.3 | nt | nt | nt | nt | nt
NNc1ncnc2ccc([N+](=O)[O-])cc12 | 7.3 | nt | nt | nt | nt | nt
CC(C)c1nnc(NC(=O)CCS(=O)(=O)c2ccccc2)s1 | -4.1 | 9.8% | -15.9% | ? | 16.4µM* | -104.5*
Nc1c(C(=O)Nc2nccs2)sc2nc(-c3cccs3)cc(C(F)(F)F)c12 | -1.0 | ? | 10µM* | ? | -3.1% | 39.3
CCc1nnc(NC(=O)CCC(=O)Nc2ccccc2)s1 | -9.0 | -14.5% | -0.7% | -0.8% | -3.9% | 0.0
CCOC(=O)N1CCN(C(=O)c2cn(CC(C)C)c(=O)c3c2c2ccccc2n3C)CC1 | -3.6 | -11.0% | -0.2% | ? | ? | -19.5
COC(=O)C1=C(C)N(C)C(C)=C(C(=O)OC)C1c1ccc(Cl)cc1 | 0.1 | -24.6% | 14.0% | ? | -23.5% | 2.3
OCc1cnc2ccccc2c1 | -0.5 | nt | nt | nt | nt | nt
Cc1nn(C)c2ncc(NC(=O)CCc3ncc(-c4ccc(F)cc4F)o3)cc12 | 5.2 | nt | nt | nt | nt | nt
Cc1ccc(NS(=O)(=O)c2ccc(N3CC(C(=O)O)CC3=O)cc2)cc1F (stereo unspecified) | 3.8 | nt | nt | nt | nt | nt
CC1(C)CC(=O)CC(C2(O)C(=O)N(Cc3ccccc3)c3ccccc32)O1 (stereo unspecified) | 1.1 | -12.8% | -7.1% | 1.84µM* | 2.59µM* | 21.0
CCOc1ccc(NC2=C(OC)C(=O)c3ccccc3C2=O)cc1 | 17.6 | -3.1% | -25.2% | ? | 20.6µM* | -83.3*
CC(C)C(=O)Nc1ccc(NC(=O)Nc2ccc(Cl)cc2)cc1 | 10.7 | nt | nt | nt | nt | nt
CCOC(=O)C1=CCN(S(=O)(=O)c2ccccc2C(=O)OC)C1c1ccc(Cl)cc1 (stereo unspecified) | -10.6 | nt | nt | 18.4µM* | 20.6µM* | -24.0
COc1cccc(N2CCN(CC(=O)Nc3nnc(-c4ccccc4)s3)CC2)c1 | -1.4 | -36.5% | 11.1% | 20.6µM* | 23.1µM* | -12.3
COc1cccc(CCC(=O)Nc2nc(C)c(C(C)=O)s2)c1OC | -5.5 | nt | nt | nt | nt | nt
Cc1ccc(C(C)C)c(OCC(O)CNC2CCCC2)c1 (stereo unspecified) | -1.0 | ? | -6.1% | 16.4µM* | 23.1µM* | -51.2*
